# From publication PMC7862700, “An all-to-all approach to the identification of sequence-specific readers for epigenetic DNA modifications on cytosine”
# Experiments:
# Test in all cases: DAPPL (digital affinity profiling via proximity ligation, sequencing); 10 mM Tris-HCl pH 7.5, 50 mM NaCl, 1 mM DTT, 4% glycerol, room temperature, 30 min; GST-TFs on glutathione beads, 16-mer random dsDNA library, 0.1% formaldehyde crosslink after washing; high values mean tight binding
# FLI1 = target: T1, FLI1 (Homo sapiens, UniProt Q01543 1-452); conditions: protein: recombinant; tags: N-terminal GST; dsDNA, one strand shown
# T1 sequence: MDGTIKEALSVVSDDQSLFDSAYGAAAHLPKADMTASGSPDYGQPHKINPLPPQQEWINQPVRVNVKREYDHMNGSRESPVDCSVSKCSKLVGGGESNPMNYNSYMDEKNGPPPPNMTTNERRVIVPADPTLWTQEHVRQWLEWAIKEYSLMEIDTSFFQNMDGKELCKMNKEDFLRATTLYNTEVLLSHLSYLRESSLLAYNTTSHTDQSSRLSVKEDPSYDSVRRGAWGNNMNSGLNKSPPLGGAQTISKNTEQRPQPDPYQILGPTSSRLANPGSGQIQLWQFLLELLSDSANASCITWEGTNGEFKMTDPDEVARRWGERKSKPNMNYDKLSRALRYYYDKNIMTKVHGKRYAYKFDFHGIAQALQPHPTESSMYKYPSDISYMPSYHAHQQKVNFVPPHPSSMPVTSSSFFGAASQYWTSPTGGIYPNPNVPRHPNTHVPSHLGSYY
# Summary of the method: (§1)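 Pools of DNA-barcoded human transcription factors, expressed in yeast as GST fusions on glutathione beads and combined with a tag-only sample, were incubated with 200 nmole of a 16-mer random double-stranded DNA library. Incubation took 30 min at room temperature in Tris/NaCl/DTT/glycerol buffer and was followed by washing, 0.1% formaldehyde crosslinking, proximity ligation (BsaI/T4 ligase, 1 h, 37 °C), PCR amplification and sequencing on an Illumina NextSeq500. Binding signal is the ratio of a hexamer's read frequency for a factor to its frequency for the tag-only sample.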
# ELK1 = target: T2, ELK1 (Homo sapiens, UniProt P19419 1-428); conditions: protein: recombinant; tags: N-terminal GST; dsDNA, one strand shown
# T2 sequence: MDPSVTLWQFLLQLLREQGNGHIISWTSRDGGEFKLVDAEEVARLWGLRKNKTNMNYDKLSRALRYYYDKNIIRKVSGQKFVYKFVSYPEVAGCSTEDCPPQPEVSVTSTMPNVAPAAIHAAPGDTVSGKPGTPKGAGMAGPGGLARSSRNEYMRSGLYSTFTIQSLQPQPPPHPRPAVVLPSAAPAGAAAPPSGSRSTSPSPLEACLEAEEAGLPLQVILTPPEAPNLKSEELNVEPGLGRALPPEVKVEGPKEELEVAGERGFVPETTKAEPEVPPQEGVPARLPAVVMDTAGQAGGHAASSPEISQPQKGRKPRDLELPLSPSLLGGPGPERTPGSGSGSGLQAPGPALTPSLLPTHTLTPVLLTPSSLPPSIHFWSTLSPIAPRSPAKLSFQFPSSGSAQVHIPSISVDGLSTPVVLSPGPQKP
# Summary of the method: as §1
# GABPA = target: T3, GABPA (Homo sapiens, UniProt Q06546 1-454); conditions: protein: recombinant; tags: N-terminal GST; dsDNA, one strand shown
# T3 sequence: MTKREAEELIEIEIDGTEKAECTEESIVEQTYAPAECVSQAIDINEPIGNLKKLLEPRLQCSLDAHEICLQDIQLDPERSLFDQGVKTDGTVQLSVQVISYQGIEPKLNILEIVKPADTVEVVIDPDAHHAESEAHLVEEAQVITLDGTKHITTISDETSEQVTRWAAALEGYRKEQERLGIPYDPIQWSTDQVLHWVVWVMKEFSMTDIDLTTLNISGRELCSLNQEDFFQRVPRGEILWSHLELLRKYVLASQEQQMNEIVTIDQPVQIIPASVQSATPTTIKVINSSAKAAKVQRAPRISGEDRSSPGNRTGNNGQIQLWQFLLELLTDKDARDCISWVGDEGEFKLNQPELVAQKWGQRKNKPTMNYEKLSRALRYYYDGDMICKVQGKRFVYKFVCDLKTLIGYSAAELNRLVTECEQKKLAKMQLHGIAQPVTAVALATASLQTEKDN
# Summary of the method: as §1
# ERG = target: T4, ERG (Homo sapiens, UniProt P11308 1-479); conditions: protein: recombinant; tags: N-terminal GST; dsDNA, one strand shown
# T4 sequence: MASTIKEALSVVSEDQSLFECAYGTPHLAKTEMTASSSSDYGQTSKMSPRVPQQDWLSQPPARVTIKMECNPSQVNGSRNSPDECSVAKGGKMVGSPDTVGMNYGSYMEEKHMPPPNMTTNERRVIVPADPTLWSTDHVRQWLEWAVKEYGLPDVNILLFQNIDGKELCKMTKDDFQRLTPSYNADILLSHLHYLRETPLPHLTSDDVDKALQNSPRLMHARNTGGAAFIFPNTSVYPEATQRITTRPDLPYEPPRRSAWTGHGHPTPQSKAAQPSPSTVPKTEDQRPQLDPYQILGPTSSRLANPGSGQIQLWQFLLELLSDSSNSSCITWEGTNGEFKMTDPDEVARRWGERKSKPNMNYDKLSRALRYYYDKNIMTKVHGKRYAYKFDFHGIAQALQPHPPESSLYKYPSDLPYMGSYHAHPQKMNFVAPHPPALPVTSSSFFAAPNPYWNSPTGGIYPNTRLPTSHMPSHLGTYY
# Summary of the method: as §1
# ELF1 = ELF1 (Homo sapiens, UniProt P32519 1-619); conditions: protein: recombinant; tags: N-terminal GST; dsDNA, one strand shown
# Chain of ELF1 (P32519 whole entry): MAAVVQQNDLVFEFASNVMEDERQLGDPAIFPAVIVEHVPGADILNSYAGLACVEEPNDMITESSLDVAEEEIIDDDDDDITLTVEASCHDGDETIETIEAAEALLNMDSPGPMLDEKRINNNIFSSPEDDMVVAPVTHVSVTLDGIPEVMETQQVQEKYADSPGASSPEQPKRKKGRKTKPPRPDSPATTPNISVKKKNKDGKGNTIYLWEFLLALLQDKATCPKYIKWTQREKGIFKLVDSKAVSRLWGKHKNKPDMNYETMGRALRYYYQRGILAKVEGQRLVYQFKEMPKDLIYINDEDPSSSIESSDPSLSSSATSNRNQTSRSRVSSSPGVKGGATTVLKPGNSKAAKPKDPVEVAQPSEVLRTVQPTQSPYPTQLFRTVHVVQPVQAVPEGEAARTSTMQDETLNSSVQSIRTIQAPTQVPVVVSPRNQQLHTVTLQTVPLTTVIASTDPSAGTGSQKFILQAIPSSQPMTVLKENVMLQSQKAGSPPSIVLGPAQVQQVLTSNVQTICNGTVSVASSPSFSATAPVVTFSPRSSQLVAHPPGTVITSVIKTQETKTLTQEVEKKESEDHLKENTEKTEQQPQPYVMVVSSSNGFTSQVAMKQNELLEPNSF
# Summary of the method: as §1
# EHF = target: T5, EHF (Homo sapiens, UniProt Q9NZC4 1-300); conditions: protein: recombinant; tags: N-terminal GST; dsDNA, one strand shown
# T5 sequence: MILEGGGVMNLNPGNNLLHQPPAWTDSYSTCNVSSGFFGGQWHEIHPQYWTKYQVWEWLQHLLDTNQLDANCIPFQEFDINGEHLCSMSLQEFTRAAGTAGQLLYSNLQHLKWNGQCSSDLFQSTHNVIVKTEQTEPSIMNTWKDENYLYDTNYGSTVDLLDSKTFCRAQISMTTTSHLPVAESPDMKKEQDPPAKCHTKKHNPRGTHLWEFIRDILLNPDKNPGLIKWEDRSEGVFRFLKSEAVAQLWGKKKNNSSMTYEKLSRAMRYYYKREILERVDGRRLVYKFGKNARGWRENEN
# Summary of the method: as §1
# SPI1 = SPI1 (Homo sapiens, UniProt P17947 1-270); conditions: protein: recombinant; tags: N-terminal GST; dsDNA, one strand shown
# Summary of the method: as §1
# SPIB = SPIB (Homo sapiens, UniProt Q01892 1-262); conditions: protein: recombinant; tags: N-terminal GST; dsDNA, one strand shown
# Chain of SPIB (Q01892 whole entry): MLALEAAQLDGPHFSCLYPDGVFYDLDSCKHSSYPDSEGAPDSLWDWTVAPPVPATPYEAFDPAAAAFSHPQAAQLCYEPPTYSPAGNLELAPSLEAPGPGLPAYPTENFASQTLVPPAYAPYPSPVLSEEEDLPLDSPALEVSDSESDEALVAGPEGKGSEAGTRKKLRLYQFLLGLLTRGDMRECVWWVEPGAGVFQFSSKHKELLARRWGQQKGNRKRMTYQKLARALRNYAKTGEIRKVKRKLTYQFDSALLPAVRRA
# Summary of the method: as §1
# ELK3 = target: T6, ELK3 (Homo sapiens, UniProt P41970 1-407); conditions: protein: recombinant; tags: N-terminal GST; dsDNA, one strand shown
# T6 sequence: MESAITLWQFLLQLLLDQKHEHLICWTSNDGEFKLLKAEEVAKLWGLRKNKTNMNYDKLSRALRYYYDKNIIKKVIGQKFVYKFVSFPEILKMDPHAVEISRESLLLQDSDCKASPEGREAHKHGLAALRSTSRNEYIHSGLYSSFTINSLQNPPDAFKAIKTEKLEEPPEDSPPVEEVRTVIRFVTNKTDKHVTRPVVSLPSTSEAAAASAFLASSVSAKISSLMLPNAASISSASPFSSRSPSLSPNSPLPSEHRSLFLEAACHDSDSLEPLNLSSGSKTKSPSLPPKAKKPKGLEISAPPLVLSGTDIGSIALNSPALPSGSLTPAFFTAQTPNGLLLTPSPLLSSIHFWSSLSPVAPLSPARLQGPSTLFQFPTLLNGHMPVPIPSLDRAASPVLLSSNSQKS
# Summary of the method: as §1
# ETV5 = ETV5 (Homo sapiens, UniProt P41161 1-510); conditions: protein: recombinant; tags: N-terminal GST; dsDNA, one strand shown
# Chain of ETV5 (P41161 whole entry): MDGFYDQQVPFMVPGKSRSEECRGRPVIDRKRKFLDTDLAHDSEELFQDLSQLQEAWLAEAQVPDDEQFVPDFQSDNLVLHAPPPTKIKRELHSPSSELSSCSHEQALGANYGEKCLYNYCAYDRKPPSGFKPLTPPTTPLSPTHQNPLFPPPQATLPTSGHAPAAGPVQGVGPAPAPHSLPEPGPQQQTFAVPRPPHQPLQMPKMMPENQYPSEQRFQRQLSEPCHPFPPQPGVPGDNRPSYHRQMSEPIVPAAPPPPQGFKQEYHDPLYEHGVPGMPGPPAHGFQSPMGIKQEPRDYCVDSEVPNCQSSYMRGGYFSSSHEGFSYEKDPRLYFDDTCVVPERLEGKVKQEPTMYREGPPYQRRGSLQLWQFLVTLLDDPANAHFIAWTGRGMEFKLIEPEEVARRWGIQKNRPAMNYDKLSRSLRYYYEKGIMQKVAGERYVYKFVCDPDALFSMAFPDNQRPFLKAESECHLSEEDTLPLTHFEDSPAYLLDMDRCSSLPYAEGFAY
# Summary of the method: as §1
# HSF1 = HSF1 (Homo sapiens, UniProt Q00613 1-529); conditions: protein: recombinant; tags: N-terminal GST; chain copies: 3; dsDNA, one strand shown
# Chain of HSF1 (Q00613 whole entry): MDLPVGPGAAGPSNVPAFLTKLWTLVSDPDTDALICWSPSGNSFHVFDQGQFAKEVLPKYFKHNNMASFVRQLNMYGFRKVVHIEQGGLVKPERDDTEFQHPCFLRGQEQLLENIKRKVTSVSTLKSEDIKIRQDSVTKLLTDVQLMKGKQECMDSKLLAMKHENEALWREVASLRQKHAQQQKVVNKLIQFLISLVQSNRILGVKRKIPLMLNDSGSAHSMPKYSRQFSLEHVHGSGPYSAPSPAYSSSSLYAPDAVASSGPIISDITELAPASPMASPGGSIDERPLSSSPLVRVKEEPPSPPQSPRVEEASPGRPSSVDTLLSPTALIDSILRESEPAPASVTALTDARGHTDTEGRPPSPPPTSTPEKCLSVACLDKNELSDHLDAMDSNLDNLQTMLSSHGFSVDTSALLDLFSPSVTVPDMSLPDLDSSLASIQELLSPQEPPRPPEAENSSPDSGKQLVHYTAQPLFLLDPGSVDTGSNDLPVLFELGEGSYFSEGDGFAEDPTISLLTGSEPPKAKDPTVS
# Summary of the method: as §1
# SPIC = target: T7, SPIC (Homo sapiens, UniProt Q8N5J4 1-248); conditions: protein: recombinant; tags: N-terminal GST; dsDNA, one strand shown
# T7 sequence: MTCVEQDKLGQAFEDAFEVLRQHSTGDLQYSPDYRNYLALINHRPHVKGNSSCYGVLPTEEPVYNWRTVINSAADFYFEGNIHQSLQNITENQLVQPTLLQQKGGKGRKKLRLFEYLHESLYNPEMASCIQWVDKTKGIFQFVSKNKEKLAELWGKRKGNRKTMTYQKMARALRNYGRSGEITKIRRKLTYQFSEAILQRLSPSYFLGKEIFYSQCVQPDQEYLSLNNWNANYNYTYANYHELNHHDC
# Summary of the method: as §1
# ELF4 = ELF4 (Homo sapiens, UniProt Q99607 1-663); conditions: protein: recombinant; tags: N-terminal GST; dsDNA, one strand shown
# Chain of ELF4 (Q99607 whole entry): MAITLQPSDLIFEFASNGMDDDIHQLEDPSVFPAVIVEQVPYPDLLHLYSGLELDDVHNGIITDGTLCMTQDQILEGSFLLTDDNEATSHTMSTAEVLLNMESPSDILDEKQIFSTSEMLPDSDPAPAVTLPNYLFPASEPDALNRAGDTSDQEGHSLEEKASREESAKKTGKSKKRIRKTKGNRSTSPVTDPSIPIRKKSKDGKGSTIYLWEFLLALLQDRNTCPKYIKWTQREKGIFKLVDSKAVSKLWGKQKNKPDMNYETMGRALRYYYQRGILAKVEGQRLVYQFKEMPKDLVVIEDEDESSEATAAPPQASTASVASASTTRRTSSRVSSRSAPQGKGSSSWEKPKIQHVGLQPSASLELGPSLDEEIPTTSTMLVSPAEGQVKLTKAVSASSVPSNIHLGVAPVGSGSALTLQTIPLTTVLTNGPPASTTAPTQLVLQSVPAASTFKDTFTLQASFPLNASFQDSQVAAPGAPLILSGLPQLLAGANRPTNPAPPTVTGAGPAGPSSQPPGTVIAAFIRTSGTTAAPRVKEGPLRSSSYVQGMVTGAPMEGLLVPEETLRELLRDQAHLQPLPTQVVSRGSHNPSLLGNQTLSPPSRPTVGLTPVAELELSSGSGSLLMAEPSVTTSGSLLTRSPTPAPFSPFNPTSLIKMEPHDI
# Summary of the method: as §1
# ELK4 = target: T8, ELK4 (Homo sapiens, UniProt P28324-2 1-405); conditions: protein: recombinant; tags: N-terminal GST; dsDNA, one strand shown
# T8 sequence: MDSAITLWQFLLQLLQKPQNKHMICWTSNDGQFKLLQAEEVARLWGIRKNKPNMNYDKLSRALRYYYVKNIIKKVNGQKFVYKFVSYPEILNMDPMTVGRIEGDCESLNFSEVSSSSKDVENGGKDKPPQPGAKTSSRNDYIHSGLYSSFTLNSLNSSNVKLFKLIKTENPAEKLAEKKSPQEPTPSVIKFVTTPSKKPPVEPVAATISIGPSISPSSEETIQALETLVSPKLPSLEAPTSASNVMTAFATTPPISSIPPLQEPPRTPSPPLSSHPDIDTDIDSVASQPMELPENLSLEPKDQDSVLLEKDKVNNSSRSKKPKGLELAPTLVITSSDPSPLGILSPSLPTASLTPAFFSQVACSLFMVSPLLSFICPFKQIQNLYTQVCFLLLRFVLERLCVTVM
# Summary of the method: as §1
# ETV2 = target: T9, ETV2 (Homo sapiens, UniProt O00321 1-342); conditions: protein: recombinant; tags: N-terminal GST; dsDNA, one strand shown
# T9 sequence: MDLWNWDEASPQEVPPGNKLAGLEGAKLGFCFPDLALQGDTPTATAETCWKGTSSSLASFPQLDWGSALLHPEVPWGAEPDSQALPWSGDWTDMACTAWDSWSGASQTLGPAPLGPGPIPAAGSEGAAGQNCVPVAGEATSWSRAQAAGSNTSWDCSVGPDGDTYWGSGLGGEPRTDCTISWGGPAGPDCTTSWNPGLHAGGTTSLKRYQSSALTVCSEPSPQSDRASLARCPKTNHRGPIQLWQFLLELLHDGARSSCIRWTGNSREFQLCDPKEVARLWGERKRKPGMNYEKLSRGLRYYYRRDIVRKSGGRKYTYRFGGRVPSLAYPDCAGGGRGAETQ
# Summary of the method: as §1
# ELF3 = target: T10, ELF3 (Homo sapiens, UniProt P78545 1-371); conditions: protein: recombinant; tags: N-terminal GST; dsDNA, one strand shown
# T10 sequence: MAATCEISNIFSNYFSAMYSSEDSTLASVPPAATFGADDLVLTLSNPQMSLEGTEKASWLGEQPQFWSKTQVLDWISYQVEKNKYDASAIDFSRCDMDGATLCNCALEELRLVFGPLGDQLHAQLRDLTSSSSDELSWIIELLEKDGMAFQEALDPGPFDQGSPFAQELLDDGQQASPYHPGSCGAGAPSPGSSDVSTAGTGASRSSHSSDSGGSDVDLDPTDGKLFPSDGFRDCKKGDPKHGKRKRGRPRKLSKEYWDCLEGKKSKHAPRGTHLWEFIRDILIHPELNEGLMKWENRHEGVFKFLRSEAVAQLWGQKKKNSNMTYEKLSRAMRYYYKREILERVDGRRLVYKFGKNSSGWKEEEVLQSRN
# Summary of the method: as §1
# CRX = CRX (Homo sapiens, UniProt O43186 1-299); conditions: protein: recombinant; tags: N-terminal GST; dsDNA, one strand shown
# Chain of CRX (O43186 whole entry): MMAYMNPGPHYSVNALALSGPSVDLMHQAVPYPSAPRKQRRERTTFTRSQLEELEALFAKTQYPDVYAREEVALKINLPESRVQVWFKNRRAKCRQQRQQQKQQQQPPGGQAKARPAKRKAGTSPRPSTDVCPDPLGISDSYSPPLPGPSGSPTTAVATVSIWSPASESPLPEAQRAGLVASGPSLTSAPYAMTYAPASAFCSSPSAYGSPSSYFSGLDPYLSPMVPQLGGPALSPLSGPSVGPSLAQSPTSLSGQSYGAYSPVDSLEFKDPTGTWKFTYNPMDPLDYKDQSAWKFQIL
# Summary of the method: as §1
# ETV1 = ETV1 (Homo sapiens, UniProt P50549 1-477); conditions: protein: recombinant; tags: N-terminal GST; dsDNA, one strand shown
# Chain of ETV1 (P50549 whole entry): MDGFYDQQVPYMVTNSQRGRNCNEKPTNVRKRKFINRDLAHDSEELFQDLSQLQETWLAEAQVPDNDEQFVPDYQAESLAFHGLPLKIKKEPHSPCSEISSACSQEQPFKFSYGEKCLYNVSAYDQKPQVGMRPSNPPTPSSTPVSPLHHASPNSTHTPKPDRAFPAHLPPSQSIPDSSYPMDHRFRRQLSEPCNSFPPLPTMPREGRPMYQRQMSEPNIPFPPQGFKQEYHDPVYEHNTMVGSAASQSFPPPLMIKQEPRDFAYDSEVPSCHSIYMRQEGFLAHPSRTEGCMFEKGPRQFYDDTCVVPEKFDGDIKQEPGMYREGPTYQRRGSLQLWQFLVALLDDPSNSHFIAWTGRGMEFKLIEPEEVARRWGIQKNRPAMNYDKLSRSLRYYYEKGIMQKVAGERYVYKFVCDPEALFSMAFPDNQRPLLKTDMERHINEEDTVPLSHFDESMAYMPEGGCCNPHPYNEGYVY
# Summary of the method: as §1
sequence,measurement,setting,value
CTATTA,binding signal,FLI1,"1.18 fold enrichment (6-mer frequency, TF over GST control)"
same,binding signal,ELK1,"1.05 fold enrichment (6-mer frequency, TF over GST control)"
same,binding signal,GABPA,"1.06 fold enrichment (6-mer frequency, TF over GST control)"
same,binding signal,ERG,"1.07 fold enrichment (6-mer frequency, TF over GST control)"
same,binding signal,ELF1,"1.09 fold enrichment (6-mer frequency, TF over GST control)"
same,binding signal,EHF,"1.12 fold enrichment (6-mer frequency, TF over GST control)"
same,binding signal,SPI1,"1.1 fold enrichment (6-mer frequency, TF over GST control)"
same,binding signal,SPIB,"1.13 fold enrichment (6-mer frequency, TF over GST control)"
same,binding signal,ELK3,"1.04 fold enrichment (6-mer frequency, TF over GST control)"
same,binding signal,ETV5,"1.14 fold enrichment (6-mer frequency, TF over GST control)"
same,binding signal,HSF1,"1.3 fold enrichment (6-mer frequency, TF over GST control)"
same,binding signal,SPIC,"1.07 fold enrichment (6-mer frequency, TF over GST control)"
same,binding signal,ELF4,"1.14 fold enrichment (6-mer frequency, TF over GST control)"
same,binding signal,ELK4,"1.09 fold enrichment (6-mer frequency, TF over GST control)"
same,binding signal,ETV2,"1.13 fold enrichment (6-mer frequency, TF over GST control)"
same,binding signal,ELF3,"1.03 fold enrichment (6-mer frequency, TF over GST control)"
same,binding signal,CRX,"1.76 fold enrichment (6-mer frequency, TF over GST control)"
same,binding signal,ETV1,"1.14 fold enrichment (6-mer frequency, TF over GST control)"
